Source: PubChem BioAssay (National Center for Advancing Translational Sciences (NCATS))
Only some compounds are listed: those with a hit (about 0.56% of all), similar ones and a draw of the others.
PKM2 activator = PKM2 (human) enzyme activation | Potency, µM (highest dose often 57.5 µM), for the others: top-dose activation, most hits filed as activators | purified PKM2, Kinase-Glo ATP luminescence, activation; response scale: 0% is enzyme alone, no compound | hit rate 0.34% among 260,000 | P14618; further: potency means the concentration at half of the fitted maximal effect; on the % scale 0 is the no-effect control and ±100 the full control effect; nearly all actives have a fitted effect of over 55% in size
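Kinase-Glo luminescence reports ATP generated from ADP (0.1 mM) and PEP (0.5 mM) by purified hPK-M2 after 1 h at room temperature, pH 7.2 imidazole buffer; intermediate enzyme activity allows detecting inhibitors and activators.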
Tb PFK inh = blocks T. brucei phosphofructokinase | O15648 | T. brucei PFK, ADP-Glo luminescence | Potency, µM (top dose mostly 57.5 µM), for inactives: top-dose activity, negative = inhibition, usual class: inhibitors | hit rate 0.17% among 330,000 | AID 485367;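 further: potency means the concentration at half of the fitted maximal effect; 0% = uninhibited 1x PFK enzyme wells and -100% = no-enzyme wells; nearly all actives have a fitted effect of over 60% in size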
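Luminescent ADP detection (ADP-Glo, two-step: ATP depletion then ADP-to-ATP conversion for luciferase) reported PFK activity after 45 min room-temperature reaction of 1.25 nM enzyme with 0.5 mM F6P and 0.1 mM ATP at pH 8.0.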
KinaseGlo FLuc = Kinase-Glo luciferase inhibition (counter-screen); Q27757; Kinase-Glo luciferase, ATP luminescence, 8 min; Potency, µM (top dose mostly 38.3 µM), for inactives: top-dose activity change, negative = inhibition, usual class: inhibitors; hit rate 0.28% among 200,000; AID 1379; further: potency means the concentration at half of the fitted maximal effect; on the % scale 0 is the no-effect control and ±100 the full control effect; nearly all actives have a fitted effect of over 60% in size
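Luminescence was the read-out, taken after 8-minute incubation at ambient temperature. Luciferase turned over luciferin with 10 uM ATP in imidazole pH 7.2 buffer containing KCl, MgCl2, Tween 20 and BSA.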
CBFb-RUNX1 inh = CBF-beta/RUNX1 interaction disruption | AlphaScreen CBFb-His/RUNX1-biotin binding, biochemical | Potency, µM (top dose mostly 59.8 µM), without a hit: top-dose activity, negative = inhibition, actives largely listed as inhibitors | 230,000 tested, under 10 active | Q01196+Q13951 | AID 1477; further: % of control where 0% means no effect
Target sequence (Q01196 whole entry, looked up): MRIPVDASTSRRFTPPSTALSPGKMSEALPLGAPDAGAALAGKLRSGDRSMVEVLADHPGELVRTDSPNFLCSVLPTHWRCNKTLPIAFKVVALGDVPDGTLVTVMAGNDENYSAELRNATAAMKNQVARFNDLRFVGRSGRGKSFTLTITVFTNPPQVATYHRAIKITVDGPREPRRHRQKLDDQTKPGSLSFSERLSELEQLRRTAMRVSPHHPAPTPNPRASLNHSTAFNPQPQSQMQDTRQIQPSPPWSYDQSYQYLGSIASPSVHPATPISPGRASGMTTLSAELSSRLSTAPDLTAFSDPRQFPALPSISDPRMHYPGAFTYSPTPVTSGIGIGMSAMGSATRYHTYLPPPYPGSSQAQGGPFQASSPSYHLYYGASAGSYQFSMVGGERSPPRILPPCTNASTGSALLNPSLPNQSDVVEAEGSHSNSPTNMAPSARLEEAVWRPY
Target sequence (Q13951 whole entry, looked up): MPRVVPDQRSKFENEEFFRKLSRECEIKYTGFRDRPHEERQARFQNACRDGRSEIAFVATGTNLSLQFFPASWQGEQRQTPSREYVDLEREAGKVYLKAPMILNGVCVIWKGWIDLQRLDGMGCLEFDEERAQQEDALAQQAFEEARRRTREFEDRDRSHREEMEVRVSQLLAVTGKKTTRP
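AlphaScreen binding: CBFb-His and RUNX1-biotin (30 nM each) preincubated 20 min, compound added for 15 min, then nickel and streptavidin beads for 90 min, all at room temperature. Disruption of the interaction by any mechanism counts as activity.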
GALK inhibitor = galactokinase (human) inhibition; P51570; Purified GALK, Kinase-Glo residual ATP luminescence; Potency, µM (series often up to 57.5 µM), without a hit: top-dose activity change, negative = inhibition, hits mostly inhibitors; hit rate 0.007% among 270,000; further: potency means the concentration at half of the fitted maximal effect; on the % scale 0 is the no-effect control and ±100 the full control effect
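ATP-depletion format; final 35 uM ATP, 100 uM D-galactose, 5 nM enzyme; pH 8.0 HEPES/Mg2+ buffer; 60 min RT; luminescence read 10 min after detection reagent.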
Starred values were filed as active, the others as inactive; ? = inconclusive; . = no result given; ! = a repeat was not active; [ ] = remark or other dose. The call rests on the fitted dose curve; in most records, active means well fitted curve in the direction sought with a large enough effect; inconclusive means small, poorly fitted or top-dose-only effect, or another doubt; inactive means no such curve, though single readings can be large; an effect the other way counts as inactive or inconclusive.

SMILES	PKM2 activator	Tb PFK inh	KinaseGlo FLuc	CBFb-RUNX1 inh	GALK inhibitor
CC1(C)CCC[C@@](C)([C@H]2CC[C@]3(C)[C@@H]2[C@H](O)CC2[C@@]4(C)CC[C@H](O)C(C)(C)[C@@H]4[C@@H](O)C[C@]23C)O1 (stereo not given in full)	.	.	.	9%	.
Cc1cc(C)c2[nH]c(=O)c(C(c3nnnn3C(C)(C)C)N3CCN(C(=O)c4ccco4)CC3)cc2c1 (stereo not given)	11µM*	0%	2%	3%	-2%
CNS(=O)(=O)c1ccc2c(c1)oc(=O)c1cc(S(=O)(=O)NC)ccc12	1.6µM*	-5%	-1%	4%	1%
CCN(CC)S(=O)(=O)c1ccc2c(c1)nc(SCc1nc3ccsc3c(=O)[nH]1)n2CC	13µM*	2%	-3%	-2%	-2%
Cc1ccc(C(=O)O/N=C(\N)c2nonc2N)cc1	-81%	-21%	11µM*	2%	10%
O=C1C(C=Nc2ccccc2O)=C(O)c2ccccc21	-4%	1%	10µM*	-5%	-1%
CC(=O)Nc1ccc(S(=O)(=O)Nc2nnc(C(C)(C)C)s2)cc1	16µM*	3%	15%	-1%	-1%
COc1ccc(S(=O)(=O)N2CCN(C(=O)NCc3ccccc3)CC2)cc1	7.1µM*	3%	3%	2%	0%
CCOc1ccc2nc(NC(=O)c3ccco3)sc2c1	-3%[11.5 µM]	-10%	.	.	11%
CCOc1ccccc1NC(=O)CSc1nc(N)c(C#N)cc1C#N	4%	4%	1%	3%	-3%
O=C(O)c1oc(C(=O)O)c(C(=O)O)c1C(=O)O	.	.	1%[7.66 µM]	.	.
CC(=O)NC1C(O)O[C@H](C(=O)O)[C@@H](O)[C@@H]1O (stereo not given in full)	.	.	.	6%	.
C[C@H](Br)C(=O)c1ccc2cc(Br)c3ccccc3c2c1	.	.	-1%[7.66 µM]	.	.
Cc1ccc(N=Cc2c(C)[nH]n(-c3nc4ccccc4[nH]3)c2=O)cc1	-78%	0%	5µM*	?	4%
O=c1cc(CSc2nnnn2-c2ccccc2)nc2sccn12	?	3%	3%	15%	-3%
OC[C@H]1NC[C@H](O)[C@@H](O)[C@@H]1O	.	.	.	27%	.
CCc1ccccc1	.	.	.	1%[21.7 µM]	.
O=c1c(Cc2ccc(Cl)cc2)c(O)ccn1Cc1cccs1	8%	4%	1%	-4%	7%
COc1ccc(OCC(=O)N2CCN(S(=O)(=O)c3ccccc3[N+](=O)[O-])CC2)cc1	7.9µM*	6%	-1%	12%	-1%
O=C(CCCSc1ccccc1)Nc1nc(-c2ccco2)c(-c2ccco2)s1	18µM*	-1%	-2%	?	0%
Nc1nnc(SCc2nc3scc(-c4ccccc4)c3c(=O)[nH]2)s1	4%	4%	.	?	-1%
Cn1c(=O)c2c(nc(C(=N)SCC(=O)O)n2C)n(C)c1=O	.	.	-6%[7.66 µM]	.	.
Clc1nccnc1N/N=C/c1ccc(Br)cc1	-66%	-13%	.	.	2%
CSCC[C@H](NC(=O)[C@H](CC(C)C)NC(=O)[C@H](CO)NC(=O)[C@H](CCC(=O)O)NC(=O)[C@H](CC(C)C)NC(=O)[C@H](Cc1ccc(O)cc1)NC(=O)[C@H](CCCCN)NC(=O)[C@H](CCCCN)NC(=O)[C@H](C)NC(=O)[C@H](CO)NC(=O)[C@H](CC(C)C)NC(=O)[C@H](CCC(N)=O)NC(=O)CNC(=O)[C@H](CC(C)C)NC(=O)[C@H](CC(C)C)NC(=O)[C@H](CCCCN)NC(=O)[C@H](CO)NC(=O)[C@H](Cc1ccccc1)NC(=O)[C@H](CC(=O)O)NC(=O)[C@H](CO)NC(=O)[C@@H](NC(=O)[C@H](Cc1ccccc1)NC(=O)[C@@H](NC(=O)CNC(=O)[C@H](CC(=O)O)NC(=O)[C@H](C)NC(=O)[C@@H](N)Cc1cnc[nH]1)C(C)C)[C@@H](C)O)C(N)=O	.	.	.	10%	.
COc1cc2cc(C)c(SCC(=O)N3CCN(C(=O)c4ccco4)CC3)nc2cc1OC	18µM*	0%	.	7%	-1%
SMILES	PKM2 activator	Tb PFK inh	KinaseGlo FLuc	CBFb-RUNX1 inh	GALK inhibitor
CC(/C=N/N1CCN(c2ccccc2)CC1)=C\c1ccccc1	-2%	1%	-17%	5%	3%
COc1ccc(C(=O)N2CCC(n3c(C)nc4cc(F)ccc43)CC2)cc1	11µM*	-4%	-2%	3%	0%
O=c1[nH]c(SCc2c(Cl)c(Cl)c(Cl)c(Cl)c2Cl)nc(=S)[nH]1	.	.	-1%[7.66 µM]	.	.
N#C/C(=C\c1ccc(N2CCOCC2)o1)c1nc2ccccc2[nH]1	-7%	-5%	-26%	-16%	.
O=C(Cn1nnc(-c2ccccc2Cl)n1)N1CCCCC1	0%	1%	.	.	4%
Cc1ccc(CNC(=O)c2coc(=O)c3ccccc23)o1	13µM*	-6%	1%	4%	1%
CC(=O)Nc1ccc(NC(=O)CSc2ccc(-c3cccnc3)nn2)cc1	3%	-18%	.	.	6%
Cc1noc(/C=C/c2ccco2)c1S(=O)(=O)N1CCC(C(=O)N2CCc3ccccc3C2)CC1	20µM*	5%	-5%	-18%	1%
O=[N+]([O-])c1ccc2c(N=Nc3ccc4ccccc4c3O)c(O)cc(S(=O)(=O)O)c2c1	.	.	-16%[7.66 µM]	.	.
Cc1ccc(/C=C/C(=O)N2CCN(S(=O)(=O)c3ccc(C)c(C)c3)CC2)o1	?	?	-6%	?	0%
COc1ccc(C(=O)/C=C/C(=O)N(CC(=O)NC2CCCCC2)Cc2cccs2)c(O)c1	13µM*	-1%	0%	-10%	-3%
Cc1cc(=O)[nH]c(N/N=C/c2c(C)nn(-c3ccccc3)c2C)n1	0%	1%	0%	-4%	-2%
COc1ccc2cc3c(N)nn(C(=O)c4ccccc4Cl)c3nc2c1	20µM*	-2%	.	-2%	4%
Cc1ccccc1-c1nc(-c2ccccn2)no1	-87%	-22%	6.3µM*	8%	14%
O=C1/C(=C/Nc2ccc3c(c2)OCO3)CCc2ccccc21	-71%	-22%	2.8µM*	-6%	5%
COc1ccc(Cn2nc(C(=O)O)c3ccccc3c2=O)cc1F	.	-1%	.	.	0%
CCOc1ccccc1NS(=O)(=O)c1ccc2c(c1)n(C)c(=O)c(=O)n2C	25%	0%	2%	-7%	.
